In the library only some 15% were active in any assay of this set; here they are far more common.
HCMV antiviral – inhibitors of human cytomegalovirus. HFF cells, HCMV-luciferase reporter, 72 h; hits give low values. activity change, negative = inhibition, % at 57.5 µM. 4.5% of 410,000 active. AID 1259415; in the data active = activity change below about -60%; inconclusive = no clear call, values can overlap the other calls; inactive = above about -39%; note: % is set by controls: 0 for no effect and ±100 for the full control effect
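Compounds were evaluated in HFFs infected with an HCMV luciferase reporter virus (MOI 1 PFU/cell). Luciferase in lysates collected 72 h post infection served as the replication measure.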
Sm TGR inh – inhibitors of Schistosoma mansoni thioredoxin glutathione reductase | Q962Y6 | purified TGR, DTNB reduction, TNB absorbance 405 nm | Potency, µM (doses to about 114 µM), without a hit: at the highest dose activity change, negative = inhibition, actives largely listed as inhibitors | 3% of 360,000 active; note: potency is the fitted concentration of half-maximal effect; % is set by controls: 0 for no effect and ±100 for the full control effect; nearly all actives have a fitted effect of over 60% in size
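First, TGR (20 nM dispensed) and NADPH were mixed with compound. Second, a 15 min room-temperature incubation followed. Third, further NADPH and then DTNB were added to start the reaction. Finally, TNB absorbance was monitored kinetically.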
Pf growth 96h – P. falciparum growth inhibition at 96 hour, primary screen for plastid delayed-death inhibitors. P. falciparum luciferase reporter growth, 96 h. Potency, µM (series often up to 28.7 µM), for the others: at the highest dose activity change, negative = inhibition, hits mostly inhibitors. 6.9% of 320,000 active; note: potency is the fitted concentration of half-maximal effect; % is set by controls: 0 for no effect and ±100 for the full control effect
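P. falciparum expressing integrated firefly luciferase, in erythrocytes at 2% hematocrit, 0.05% parasitemia, incubated with compounds 96 h at 37 C, 5% CO2. Growth inhibition read as loss of luminescence; two-generation exposure targets delayed-death apicoplast inhibitors.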
SARS PLpro yeast – inhibitors of SARS-CoV papain-like protease in yeast; AID 485353; 0.19% of 330,000 active; S. cerevisiae expressing SARS-CoV PLpro, growth rescue; Potency, µM (series often up to 32.9 µM), without a hit: at the highest dose activity, positive = growth rescue, hits mostly activators; calls by dose curve; note: potency is the fitted concentration of half-maximal effect; 0% is about no effect; nearly all actives have a fitted effect of over 55% in size
HCV inhibitor – inhibitors of hepatitis C virus infection | Huh7.5.1 HCVcc-Cre infection, luciferase reporter, 44 h | Potency, µM (series often up to 41.8 µM), inactives show at the highest dose activity change, negative = inhibition, most hits filed as inhibitors | 3.4% of 340,000 active; note: potency is the fitted concentration of half-maximal effect; % is set by controls: 0 for no effect and ±100 for the full control effect
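Antiviral activity was scored by luciferase reporter output from cells infected with HCVcc-Cre (~0.5 moi) in presence of compound, 44 h infection period, cells seeded 1,000/well 4 h prior.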
Pf growth 48h – inhibits P. falciparum growth in the first generation, 48 h | 5.9% of 310,000 active | P. falciparum luciferase growth in erythrocytes, 48 h | Potency, µM (series often up to 28.7 µM), without a hit: at the top dose activity change, negative = inhibition, most hits filed as inhibitors; note: potency is the fitted concentration of half-maximal effect; % is set by controls: 0 for no effect and ±100 for the full control effect
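Parasite viability was followed by luminescence of a genomically integrated firefly luciferase. Cultures held 0.1% parasitemia at 2% hematocrit (final), incubated under 5% CO2 at 37 C.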
Active calls of the source: *; ? = inconclusive; . = not tested or not shown; [ ] = another dose, or the depositor's remark. Unless noted, calls come from the whole dose curve; as a rule, active = well fitted curve in the direction sought with a large enough effect; inconclusive = small, poorly fitted or top-dose-only effect, or another doubt; inactive = no such curve, though single readings can be large; an effect the other way counts as inactive or inconclusive.

SMILES	HCMV antiviral	Sm TGR inh	Pf growth 96h	SARS PLpro yeast	HCV inhibitor	Pf growth 48h
COc1cc2c(cc1OC)C(c1ccccc1)N(C(=O)c1ccccc1)CC2 (configuration not stated)	-60*	6%	-1%	-5%	?	?
O=C(CN1CCCc2ccccc21)NC(=O)NCc1ccco1	31	-31%	.	0%	19%	0%
COc1ccccc1-c1cn[nH]c1-c1ccc(OCC(=O)NN)cc1O	69	8%	?	1%	4%	?
O=C(C[n+]1cc(-c2ccc(Cl)cc2)n2c1CCC2)Nc1nc(-c2ccccc2)cs1	70	-6%	?	0%	?	?
Clc1cccc(N2CCN(CCCN3CCN(c4ccccc4)CC3)CC2)c1	?	.	.	.	11µM*	.
O=C(Nc1ccccc1O)c1ccc(NS(=O)(=O)c2cccc3cccnc23)cc1	-26	-2%	?	-2%	-3%	2.3µM*
CC(C)C(O)(C#CCN1CCCCCC1)c1ccccc1 (configuration not stated)	?	-15%	-1%	-2%	-8%	?
O=S(=O)(c1ccc(Cl)cc1)N1CCN=C1SCc1cccc(Cl)c1	-62*	-13%	?	-1%	?	-2%
CCOc1cc(O)c(-c2[nH]ncc2-c2nc(C)cs2)cc1CC	-15	-8%	?	0%	?	15µM*
CCOC(=O)c1sc2ccccc2c1S(=O)(=O)NCc1ccccc1OC	-5	-1%	.	.	.	.
COc1ccc(Oc2nc(-c3ccncc3)nc3ccccc23)cc1	18	-2%	?	0%	?	?
Cc1c(C(N)=O)sc2nc(-c3ccccc3)cn12	27	5%	10µM*	3%	?	98%
CCNc1nc(NCC)n2c(SCC(=O)c3ccccc3F)nnc2n1	-25	-1%	?	-2%	?	?
COc1ccc(COc2cc(-c3cccc(OC)c3)nc3ccc(NC(=O)c4cccnc4)cc23)cc1	82	-1%	2.3µM*	6%	?	2.9µM*
CCOc1ccc(-n2c(C)cc(/C=C3/C(=N)N4C(=NC3=O)SN=C4S(C)(=O)=O)c2C)cc1	-35	-14%	8.3µM*	1%	-4%	?
O=C(CSc1ccc2nnc(-c3cccc(F)c3)n2n1)NCc1ccco1	43	?	6.6µM*	-1%	?	?
CCOC(=O)CSc1nc2c(sc3ccc([N+](=O)[O-])cc32)c(=O)n1Cc1ccco1	-37	?	33%	14%	6.3µM*	6.6µM*
COc1cc(C(=O)Oc2ccccc2/C=N/NC(=O)c2ccc(Cl)cc2Cl)cc(OC)c1OC	-100*	-4%	?	-3%	?	6.6µM*
CCOC(=O)c1c(C)oc2c1c1c(c3ccccc32)OCN(CCCC(=O)O)C1	125	-2%	20%	-2%	10µM*	87%
CN(C)c1nc(NCc2ccccc2)nc(N/N=C/c2ccccc2F)n1	.	-5%[57.1 µM]	28%	-1%	.	?
COc1cc(C(=O)Nc2ccc3oc(-c4cccnc4)nc3c2)cc(OC)c1OC	11	8%	?	4%	?	-16%
Cc1cccc(CCNC(=O)C2CCN(S(=O)(=O)c3ccccc3)CC2)c1	-68*	-7%	?	0%	-4%	?
COC(=O)c1ccc(S(=O)(=O)N2CCCN(Cc3ccc(F)cc3)CC2)n1C	-64*	?	16%	-1%	11µM*	-3%
Cc1ccccc1C(=O)NNC(=O)/C=C\C(=O)O	-21	2µM*	0%	-2%	3%	33%
Clc1ccc(Nc2nc(-c3ccccc3)c3cc(Cl)ccc3n2)cc1	-61*	0%	.	.	.	.

Bioassay records (PubChem)
